Source: the supplement of paper PMC11732987, “Enantioselective OTUD7B fragment discovery through chemoproteomics screening and high-throughput optimisation” (Communications Chemistry, 2025)
Unmarked numbers belong to inactive results.

Key:
Test in all cases: log2 ratio of Biotin-Ahx-Ub-VS probe labelling (fragment/DMSO); higher = less target engagement (more negative = stronger competition), active = hit call of the paper (q ≤ 0.05, log2 ratio ≤ -1)
Details in all cases: compound concentration: 200 uM; treatment time: 3 h
OTUD6B = biological target: T1, OTUD6B (UniProt Q8N6M0)
T1 sequence (whole entry): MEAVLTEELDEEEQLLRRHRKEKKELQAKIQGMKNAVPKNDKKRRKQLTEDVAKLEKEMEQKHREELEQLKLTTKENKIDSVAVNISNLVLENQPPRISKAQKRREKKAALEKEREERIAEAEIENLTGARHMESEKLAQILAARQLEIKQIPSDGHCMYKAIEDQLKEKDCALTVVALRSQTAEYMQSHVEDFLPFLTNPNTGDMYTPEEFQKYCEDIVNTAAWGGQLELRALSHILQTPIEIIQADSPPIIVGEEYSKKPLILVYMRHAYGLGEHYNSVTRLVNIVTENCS
Summary of the method: (§1)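 Labelled DUBs were enriched with NeutrAvidin, digested with LysC and trypsin, and run by diaPASEF LC-MS/MS. The labelling used Biotin-Ahx-Ub-VS at 0.5 µM final for 1 h on HEK293T lysate (495 µg per sample) previously treated in triplicate with fragment at 200 µM or vehicle for 3 h. Values are average log2 fragment/vehicle ratios by unpaired t-test on global-median-normalised Spectronaut quantities of proteins with ≥2 unique peptides.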

OTUD7B = biological target: T2, OTUD7B (UniProt Q6GQQ9)
T2 sequence (whole entry): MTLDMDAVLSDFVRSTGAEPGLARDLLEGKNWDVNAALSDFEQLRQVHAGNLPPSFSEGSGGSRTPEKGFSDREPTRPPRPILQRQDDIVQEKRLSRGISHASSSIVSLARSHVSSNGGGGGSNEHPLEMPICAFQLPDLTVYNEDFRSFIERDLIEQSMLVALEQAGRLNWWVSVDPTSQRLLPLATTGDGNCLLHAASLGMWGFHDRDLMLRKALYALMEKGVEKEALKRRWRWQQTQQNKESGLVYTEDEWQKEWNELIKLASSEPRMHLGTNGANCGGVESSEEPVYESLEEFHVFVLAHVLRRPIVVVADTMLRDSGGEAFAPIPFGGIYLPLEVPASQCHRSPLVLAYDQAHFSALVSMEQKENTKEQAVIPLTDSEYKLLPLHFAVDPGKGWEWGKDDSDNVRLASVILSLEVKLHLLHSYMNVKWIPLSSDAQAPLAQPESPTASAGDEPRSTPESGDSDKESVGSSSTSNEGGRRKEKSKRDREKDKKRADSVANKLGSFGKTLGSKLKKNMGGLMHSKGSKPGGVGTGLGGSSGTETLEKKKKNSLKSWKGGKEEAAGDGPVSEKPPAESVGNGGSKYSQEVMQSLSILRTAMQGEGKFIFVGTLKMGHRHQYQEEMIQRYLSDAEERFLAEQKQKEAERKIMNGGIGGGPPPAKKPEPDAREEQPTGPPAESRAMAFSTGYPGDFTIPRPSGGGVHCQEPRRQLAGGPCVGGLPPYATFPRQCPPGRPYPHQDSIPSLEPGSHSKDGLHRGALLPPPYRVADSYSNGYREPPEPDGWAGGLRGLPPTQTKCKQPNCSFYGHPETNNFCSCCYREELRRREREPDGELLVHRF
Summary of the method: as §1

PRPF8 = PRPF8 (UniProt Q6P2Q9)
Summary of the method: as §1

PSMD7 = biological target: T3, PSMD7 (UniProt P51665)
T3 sequence (whole entry): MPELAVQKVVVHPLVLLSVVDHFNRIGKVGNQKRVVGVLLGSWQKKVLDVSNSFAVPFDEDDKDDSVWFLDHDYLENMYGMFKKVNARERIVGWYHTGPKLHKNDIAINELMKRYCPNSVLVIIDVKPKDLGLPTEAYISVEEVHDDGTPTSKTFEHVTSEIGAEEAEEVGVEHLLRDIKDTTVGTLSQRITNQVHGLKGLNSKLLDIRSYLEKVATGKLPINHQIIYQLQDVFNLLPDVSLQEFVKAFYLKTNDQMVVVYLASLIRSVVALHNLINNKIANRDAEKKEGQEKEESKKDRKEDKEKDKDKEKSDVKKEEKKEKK
Summary of the method: as §1

UCHL1 = UCHL1 (UniProt P09936)
Chain of UCHL1 (P09936 whole entry, looked up): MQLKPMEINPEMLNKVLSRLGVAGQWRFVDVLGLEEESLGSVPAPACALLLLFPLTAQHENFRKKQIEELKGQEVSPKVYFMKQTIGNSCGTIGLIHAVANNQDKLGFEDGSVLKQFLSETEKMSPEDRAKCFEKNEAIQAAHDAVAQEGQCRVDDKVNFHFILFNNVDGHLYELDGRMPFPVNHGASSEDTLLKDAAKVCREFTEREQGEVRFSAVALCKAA
Summary of the method: as §1

UCHL3 = biological target: T4, UCHL3 (UniProt P15374)
T4 sequence (whole entry): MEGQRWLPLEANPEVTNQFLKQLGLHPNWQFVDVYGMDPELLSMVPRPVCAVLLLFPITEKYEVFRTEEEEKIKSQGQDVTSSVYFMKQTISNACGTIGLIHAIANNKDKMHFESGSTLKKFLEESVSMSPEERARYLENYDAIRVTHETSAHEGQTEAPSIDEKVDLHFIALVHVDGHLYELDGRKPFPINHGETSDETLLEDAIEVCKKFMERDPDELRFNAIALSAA
Summary of the method: as §1

UCHL5 = biological target: T5, UCHL5 (UniProt Q9Y5K5)
T5 sequence (whole entry): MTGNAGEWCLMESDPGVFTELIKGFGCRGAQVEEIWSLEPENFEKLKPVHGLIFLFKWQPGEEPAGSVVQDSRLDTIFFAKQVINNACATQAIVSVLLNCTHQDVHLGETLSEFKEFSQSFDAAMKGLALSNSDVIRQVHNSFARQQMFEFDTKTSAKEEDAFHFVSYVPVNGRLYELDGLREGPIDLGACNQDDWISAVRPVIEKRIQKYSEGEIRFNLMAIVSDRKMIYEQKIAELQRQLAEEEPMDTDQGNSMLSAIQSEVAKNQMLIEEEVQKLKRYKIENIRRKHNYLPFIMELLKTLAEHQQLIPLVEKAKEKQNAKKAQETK
Summary of the method: as §1

USP10 = USP10 (UniProt Q14694)
Chain of USP10 (Q14694 whole entry): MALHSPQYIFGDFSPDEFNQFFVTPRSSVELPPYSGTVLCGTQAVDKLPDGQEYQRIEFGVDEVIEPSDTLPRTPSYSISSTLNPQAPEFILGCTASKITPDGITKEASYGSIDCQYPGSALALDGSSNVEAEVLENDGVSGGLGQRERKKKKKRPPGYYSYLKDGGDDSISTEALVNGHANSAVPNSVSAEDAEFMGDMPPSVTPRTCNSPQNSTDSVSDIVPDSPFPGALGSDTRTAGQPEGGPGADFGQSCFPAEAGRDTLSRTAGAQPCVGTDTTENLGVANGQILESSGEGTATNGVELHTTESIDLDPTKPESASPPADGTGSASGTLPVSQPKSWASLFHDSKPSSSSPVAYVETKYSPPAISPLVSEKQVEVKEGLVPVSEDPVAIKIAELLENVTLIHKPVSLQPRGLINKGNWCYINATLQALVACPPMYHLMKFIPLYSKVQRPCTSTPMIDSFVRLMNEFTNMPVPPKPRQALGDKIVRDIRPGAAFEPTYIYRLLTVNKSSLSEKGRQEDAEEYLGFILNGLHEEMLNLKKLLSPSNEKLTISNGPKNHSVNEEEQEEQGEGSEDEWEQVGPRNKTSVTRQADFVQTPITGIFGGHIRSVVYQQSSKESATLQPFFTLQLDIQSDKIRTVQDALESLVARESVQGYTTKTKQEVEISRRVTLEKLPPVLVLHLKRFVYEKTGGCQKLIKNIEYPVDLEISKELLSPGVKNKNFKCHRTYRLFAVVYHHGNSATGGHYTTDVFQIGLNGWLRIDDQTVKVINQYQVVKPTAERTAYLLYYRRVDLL
Summary of the method: as §1

USP15 = biological target: T6, USP15 (UniProt Q9Y4E8)
T6 sequence (whole entry): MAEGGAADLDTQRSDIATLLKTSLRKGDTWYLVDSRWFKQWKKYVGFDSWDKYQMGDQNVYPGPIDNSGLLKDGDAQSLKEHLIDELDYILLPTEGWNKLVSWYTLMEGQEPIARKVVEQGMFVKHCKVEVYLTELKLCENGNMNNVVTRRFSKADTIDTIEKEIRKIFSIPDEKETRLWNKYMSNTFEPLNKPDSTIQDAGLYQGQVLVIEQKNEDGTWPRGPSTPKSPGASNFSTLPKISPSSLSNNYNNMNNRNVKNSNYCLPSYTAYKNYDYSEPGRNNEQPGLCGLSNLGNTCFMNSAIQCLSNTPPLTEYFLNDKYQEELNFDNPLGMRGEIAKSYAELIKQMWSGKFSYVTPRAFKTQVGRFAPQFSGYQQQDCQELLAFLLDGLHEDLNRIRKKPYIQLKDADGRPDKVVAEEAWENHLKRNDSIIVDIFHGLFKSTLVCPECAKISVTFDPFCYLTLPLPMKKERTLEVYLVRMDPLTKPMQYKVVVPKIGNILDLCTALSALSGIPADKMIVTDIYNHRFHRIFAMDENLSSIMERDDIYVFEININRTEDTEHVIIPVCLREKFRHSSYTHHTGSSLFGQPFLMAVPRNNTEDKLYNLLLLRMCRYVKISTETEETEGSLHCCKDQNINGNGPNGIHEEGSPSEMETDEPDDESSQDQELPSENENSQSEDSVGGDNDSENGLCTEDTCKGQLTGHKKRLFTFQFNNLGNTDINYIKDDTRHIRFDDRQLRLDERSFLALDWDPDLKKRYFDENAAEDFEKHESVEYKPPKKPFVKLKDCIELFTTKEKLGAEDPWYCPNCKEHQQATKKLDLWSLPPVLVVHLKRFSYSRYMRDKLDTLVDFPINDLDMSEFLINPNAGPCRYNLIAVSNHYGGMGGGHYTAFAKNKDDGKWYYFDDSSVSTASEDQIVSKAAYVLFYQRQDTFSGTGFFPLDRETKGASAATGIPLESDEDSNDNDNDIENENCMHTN
Summary of the method: as §1

Cc1ccc(N(C(=O)CCl)C2C=CS(=O)(=O)C2)cc1 (centres undefined)
log2 ratio of Biotin-Ahx-Ub-VS probe labelling (OTUD6B): 0.181
log2 ratio of Biotin-Ahx-Ub-VS probe labelling (OTUD7B): -0.0624
log2 ratio of Biotin-Ahx-Ub-VS probe labelling (PRPF8): 0.0782
log2 ratio of Biotin-Ahx-Ub-VS probe labelling (PSMD7): -0.0467
log2 ratio of Biotin-Ahx-Ub-VS probe labelling (UCHL1): -1.28 (active)
log2 ratio of Biotin-Ahx-Ub-VS probe labelling (UCHL3): 0.419
log2 ratio of Biotin-Ahx-Ub-VS probe labelling (UCHL5): -0.13
log2 ratio of Biotin-Ahx-Ub-VS probe labelling (USP10): -0.0181
log2 ratio of Biotin-Ahx-Ub-VS probe labelling (USP15): -0.145
